Assay results reported in PubChem BioAssay AID1159580 (chemical genetic matrix, 2015).
Among all 5,500 compounds or so, about 2,000 (36%) were called active. Not shown: some 18% with an inconclusive outcome. Rule as the data show it: active = normalized growth mostly below about 0.91 (no sharp cut-off); inconclusive = no clear call, values can overlap the other calls; inactive = mostly above about 0.92. The list shows a part of the results.

Test: chemical genetic growth profiling, strain panel (AID 1159580);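 also: tested at 20 µM; growth read once vehicle control cultures reached saturation at 30 °C; 1 = growth at the plate median or of vehicle wells; lower values mean less growth of the strain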
Details: growth OD
[1] = S. cerevisiae deletion strains, locus YDL101C, strain DUN1, active compounds read low
[2] = S. cerevisiae deletion strains, locus YHR030C, strain SLT2, active compounds read low
[3] = S. cerevisiae deletion strains, locus YGR078C, strain PAC10, active compounds read low
[4] = S. cerevisiae deletion strains, locus YMR307W, strain GAS1, active compounds read low
[5] = S. cerevisiae deletion strains, locus YNL153C, strain GIM3, active compounds read low
[6] = S. cerevisiae deletion strains, locus YPL055C, strain LGE1, active compounds read low
[7] = S. cerevisiae deletion strains, locus YPL241C, strain CIN2, active compounds read low
[8] = S. cerevisiae deletion strains, locus YAL013W, strain DEP1, active compounds read low
[9] = S. cerevisiae deletion strains, locus YBR229C, strain ROT2, active compounds read low
[10] = S. cerevisiae deletion strains, locus YDR150W, strain NUM1, active compounds read low
[11] = S. cerevisiae deletion strains, locus YEL061C, strain CIN8, active compounds read low
[12] = S. cerevisiae deletion strains, locus YHR087W, strain rtc3, active compounds read low
[13] = S. cerevisiae deletion strains, locus YJR043C, strain POL32, active compounds read low
[14] = S. cerevisiae deletion strains, locus YJR075W, strain HOC1, active compounds read low
[15] = S. cerevisiae deletion strains, locus YLR039C, strain RIC1, active compounds read low
[16] = S. cerevisiae deletion strains, locus YLR058C, strain SHM2 (second series), active compounds read low
[17] = S. cerevisiae deletion strains, locus YLR085C, strain ARP6, active compounds read low
[18] = S. cerevisiae deletion strains, locus YLR262C, strain YPT6, active compounds read low
[19] = S. cerevisiae deletion strains, locus YML094W, strain GIM5, active compounds read low
[20] = S. cerevisiae deletion strains, locus YMR219W, strain ESC1, active compounds read low
[21] = S. cerevisiae deletion strains, locus YMR263W, strain SAP30, active compounds read low
[22] = S. cerevisiae deletion strains, locus YNL298W, strain CLA4 (second series), active compounds read low
[23] = S. cerevisiae deletion strains, locus YNL322C, strain KRE1, active compounds read low
[24] = S. cerevisiae deletion strains, locus YNR030W, strain Alg12, active compounds read low
[25] = S. cerevisiae deletion strains, locus YPR135W, strain CTF4, active compounds read low
[26] = S. cerevisiae strains, strain wild type, active compounds read low

Measured: normalized growth

CC(C)(C)C1=C(C#N)C(c2c(Cl)cccc2Cl)C(C#N)=C(N)O1 (stereo not given)
inactive: S. cerevisiae deletion strains, locus YAR019C, strain CDC15, active compounds read low 0.987 | S. cerevisiae deletion strains, locus YBL105C, strain PKC1, active compounds read low 0.99 | S. cerevisiae deletion strains, locus YBR135W, strain CKS1, active compounds read low 0.992 | S. cerevisiae deletion strains, locus YBR136W, strain MEC1, active compounds read low 0.989 | S. cerevisiae deletion strains, locus YBR160W, strain CDC28, active compounds read low 0.996 | S. cerevisiae deletion strains, locus YDL017W, strain CDC7, active compounds read low 0.99 | S. cerevisiae deletion strains, locus YDL028C, strain MPS1, active compounds read low 0.997 | [1] 0.979 | S. cerevisiae deletion strains, locus YDL108W, strain KIN28, active compounds read low 0.992 | S. cerevisiae deletion strains, locus YDL132W, strain cdc53, active compounds read low 0.978 | S. cerevisiae deletion strains, locus YDL214C, strain PRR2, active compounds read low 0.987 | S. cerevisiae deletion strains, locus YDR052C, strain DBF4, active compounds read low 0.997 | S. cerevisiae deletion strains, locus YDR054C, strain cdc34, active compounds read low 0.976 | S. cerevisiae deletion strains, locus YDR226W, strain ADK1, active compounds read low 0.979 | S. cerevisiae deletion strains, locus YDR477W, strain SNF1, active compounds read low 0.995 | S. cerevisiae deletion strains, locus YER123W, strain YCK3, active compounds read low 0.996 | S. cerevisiae deletion strains, locus YER133W, strain GLC7, active compounds read low 0.984 | S. cerevisiae deletion strains, locus YFL009W, strain cdc4, active compounds read low 0.98 | S. cerevisiae deletion strains, locus YFL029C, strain CAK1, active compounds read low 0.983 | S. cerevisiae deletion strains, locus YFR003C, strain YPI1, active compounds read low 0.992 | S. cerevisiae deletion strains, locus YFR019W, strain FAB1, active compounds read low 1 | S. cerevisiae deletion strains, locus YFR028C, strain CDC14, active compounds read low 0.978 | S. cerevisiae deletion strains, locus YGR040W, strain KSS1, active compounds read low 0.991 | S. cerevisiae deletion strains, locus YGR052W, strain FMP48, active compounds read low 1.01 | S. cerevisiae deletion strains, locus YGR092W, strain DBF2, active compounds read low 0.98 | [2] 0.983 | S. cerevisiae deletion strains, locus YHR079C, strain IRE1, active compounds read low 0.891 | S. cerevisiae deletion strains, locus YHR082C, strain KSP1, active compounds read low 1.09 | S. cerevisiae deletion strains, locus YHR205W, strain SCH9, active compounds read low 0.913 | S. cerevisiae deletion strains, locus YIL147C, strain SLN1, active compounds read low 0.993 | S. cerevisiae deletion strains, locus YJL095W, strain BCK1, active compounds read low 0.894 | S. cerevisiae deletion strains, locus YJL128C, strain PBS2, active compounds read low 0.925 | S. cerevisiae deletion strains, locus YJL157C, strain FAR1, active compounds read low 1.01 | S. cerevisiae deletion strains, locus YJR016C, strain ILV3, active compounds read low 0.984 | S. cerevisiae deletion strains, locus YJR066W, strain TOR1 (second series), active compounds read low 0.983 | S. cerevisiae deletion strains, locus YJR066W, strain TOR1, active compounds read low 1.1 | S. cerevisiae deletion strains, locus YKL048C, strain ELM1, active compounds read low 0.922 | S. cerevisiae deletion strains, locus YKL067W, strain YNK1, active compounds read low 0.988 | S. cerevisiae deletion strains, locus YKL101W, strain HSL1, active compounds read low 0.961 | S. cerevisiae deletion strains, locus YKL193C, strain SDS22, active compounds read low 0.989 | S. cerevisiae deletion strains, locus YKL203C, strain TOR2, active compounds read low 1.07 | S. cerevisiae deletion strains, locus YLR113W, strain HOG1, active compounds read low 0.885 | S. cerevisiae deletion strains, locus YLR133W, strain CKI1, active compounds read low 1.02 | S. cerevisiae deletion strains, locus YLR403W, strain SFP1, active compounds read low 0.944 | S. cerevisiae deletion strains, locus YML070W, strain DAK1, active compounds read low 0.992 | S. cerevisiae deletion strains, locus YMR001C, strain CDC5, active compounds read low 0.995 | S. cerevisiae deletion strains, locus YMR205C, strain PFK2 (second series), active compounds read low 0.993 | S. cerevisiae deletion strains, locus YMR277W, strain FCP1, active compounds read low 0.997 | S. cerevisiae deletion strains, locus YNL006W, strain LST8, active compounds read low 0.975 | S. cerevisiae deletion strains, locus YNL020C, strain ARK1, active compounds read low 1 | S. cerevisiae deletion strains, locus YNL161W, strain CBK1, active compounds read low 0.982 | S. cerevisiae deletion strains, locus YNL183C, strain NPR1, active compounds read low 1.06 | S. cerevisiae deletion strains, locus YNL207W, strain RIO2, active compounds read low 0.986 | S. cerevisiae deletion strains, locus YNL222W, strain SSU72, active compounds read low 0.989 | S. cerevisiae deletion strains, locus YNL307C, strain MCK1 (second series), active compounds read low 1 | S. cerevisiae deletion strains, locus YOL078W, strain AVO1, active compounds read low 0.994 | S. cerevisiae deletion strains, locus YOL136C, strain PFK27, active compounds read low 1 | S. cerevisiae deletion strains, locus YOR061W, strain CKA2, active compounds read low 1.01 | S. cerevisiae deletion strains, locus YOR119C, strain RIO1, active compounds read low 1.04 | S. cerevisiae deletion strains, locus YOR231W, strain MKK1, active compounds read low 1.02 | S. cerevisiae deletion strains, locus YOR329C, strain SCD5, active compounds read low 0.993 | S. cerevisiae deletion strains, locus YPL031C, strain PHO85, active compounds read low 0.992 | S. cerevisiae deletion strains, locus YPL153C, strain RAD53, active compounds read low 1 | S. cerevisiae deletion strains, locus YPL204W, strain HRR25, active compounds read low 1 | S. cerevisiae deletion strains, locus YPL209C, strain IPL1, active compounds read low 0.993 | S. cerevisiae deletion strains, locus YPL256C, strain CLN2, active compounds read low 0.94 | S. cerevisiae deletion strains, locus YPR025C, strain CCL1, active compounds read low 0.992 | S. cerevisiae deletion strains, locus YPR106W, strain ISR1, active compounds read low 0.981 | S. cerevisiae deletion strains, locus YPR111W, strain DBF20, active compounds read low 0.966 | S. cerevisiae deletion strains, strain NNK1, active compounds read low 0.963 | S. cerevisiae deletion strains, strain TSCII, active compounds read low 0.991

c1ccc(CN2CCC3(CCCc4ccccc43)CC2)cc1
active: S. cerevisiae deletion strains, locus YCL061C, strain MRC1 (second series), active compounds read low 0.938 | S. cerevisiae deletion strains, locus YDR363W, strain ESC2, active compounds read low 0.805 | [6] 0.854
inactive: S. cerevisiae deletion strains, locus YAL040C, strain CLN3, active compounds read low 1.02 | S. cerevisiae deletion strains, locus YER002W, strain NOP16, active compounds read low 0.975 | [3] 0.976 | [4] 1 | [5] 0.817 | S. cerevisiae deletion strains, locus YNL175C, strain NOP13, active compounds read low 0.993 | S. cerevisiae deletion strains, locus YNL197C, strain WHI3, active compounds read low 0.983 | S. cerevisiae deletion strains, locus YNL224C, strain SQS1, active compounds read low 1.01 | S. cerevisiae deletion strains, locus YOR083W, strain WHI5 (second series), active compounds read low 0.874 | [7] 0.955

O=C1NC2(CCN(Cc3ccccc3)CC2)Oc2ccccc21
inactive: [8] 0.999 | [9] 0.993 | [1] 0.949 | [10] 0.993 | [11] 1.02 | [3] 0.98 | S. cerevisiae deletion strains, locus YGR229C, strain SMI1, active compounds read low 0.995 | [2] 1.04 | [12] 0.968 | [13] 1 | [14] 0.985 | S. cerevisiae deletion strains, locus YKL190W, strain CNB1, active compounds read low 0.988 | [15] 0.984 | [16] 0.972 | [17] 1.14 | [18] 0.992 | [19] 1 | [20] 0.995 | [21] 1.03 | [5] 0.997 | [22] 0.955 | [23] 0.997 | [24] 0.975 | S. cerevisiae deletion strains, locus YOL006C, strain TOP1, active compounds read low 0.918 | [6] 0.997 | [7] 1.1 | [25] 0.834 | [26] 0.983

CC(C)(C)NC(=S)NC1CCN(Cc2ccccc2)CC1
inactive: [8] 1.06 | [9] 0.997 | S. cerevisiae deletion strains, locus YCL061C, strain MRC1, active compounds read low 1.03 | [1] 1.01 | S. cerevisiae deletion strains, locus YDL134C, strain PPH21, active compounds read low 0.994 | [10] 0.969 | [11] 1.02 | [3] 1.01 | [2] 1.06 | [12] 0.986 | [13] 0.995 | [14] 0.994 | [15] 0.994 | [16] 0.983 | [17] 1.03 | [18] 0.985 | [19] 1.02 | [20] 1.01 | [21] 0.992 | [4] 0.987 | [5] 1.01 | [22] 1.01 | [23] 0.995 | [24] 1.03 | [6] 0.986 | [7] 1 | [25] 1.16 | [26] 0.981
